According to PubChem BioAssay (NCATS):
Inconclusive results are not listed. The source made the active and inactive calls. Calls follow the shape of the dose curve; as a rule, active = well fitted inhibition curve with a large enough effect; inconclusive = small, poorly fitted or top-dose-only effect; inactive = flat fitted curve, though single readings scatter.

Test system: CP268
Experiment: qHTS profiling for inhibitors of Plasmodium falciparum proliferation (AID 504749); also: nearly all actives have a fitted effect of over 60% in size
Conditions: P. falciparum in erythrocytes, SYBR Green DNA, 72 h; series mostly up to 12.8 µM
Summary of the method: (§1)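 Parasite proliferation within erythrocytes, 72 h exposure. Endpoint: SYBR Green I fluorescence after overnight lysis at room temperature. Controls: 0.29 uM artemisinin, DMSO.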
Potency is read from the fitted curve at half-maximal effect.

Potency, inactive:
CC1(C)S[C@H]2C(NC(=O)[C@@H](N)c3ccc(O)cc3)C(=O)N2[C@@H]1C(=O)O (stereo partly drawn)
CN(C)CCc1c[nH]c2ccc(CC3COC(=O)N3)cc12 (stereo not drawn)
C[C@@]12CCC(=O)C=C1C=CC1C2CC[C@]2(C)C1CC[C@@]21CCC(=O)O1 (stereo partly drawn)
CC(C)Oc1ccc2c(=O)cc(-c3ccccc3)oc2c1
CCCCCCCCCc1ccc(OCCOCCOCCOCCOCCOCCOCCOCCOCCO)cc1
CC(=O)O[C@@]1(C(C)=O)CCC2C3CC(C)C4=CC(=O)CC[C@@]4(C)C3CC[C@]21C (stereo partly drawn)
N[C@@H]1C(O)OC(CO)C(O)C1O (stereo partly drawn)
CC(=O)OCC(=O)[C@@]12OC3(CCCC3)OC1CC1C3CCC4=CC(=O)C=C[C@@]4(C)[C@]3(F)C(O)C[C@]12C (stereo partly drawn)
C=Cc1c(C)/c2[n-]/c1=C\c1[n-]c(c(CC)c1C)/C=c1\[n-]c3c(c1C)C(=O)C(C(=O)[O-])C=3c1[n-]c(c(C)c1CCC(=O)[O-])\C=2.[Cu].[Na+].[Na+] (stereo not drawn)
CC(=O)[C@]1(O)CCC2C3C=C(Cl)C4=CC(=O)C5CC5[C@@]4(C)C3CC[C@]21C (stereo partly drawn)
COC1OC(CO)C(OC2OC(C(=O)O)C(OC3OC(COS(=O)(=O)O)C(OC4OC(C(=O)O)C(OC5OC(CO)C(OC6OC(C(=O)O)C(OC7OC(COS(=O)(=O)O)C(OC8OC(C(=O)O)=C[C@H](O)C8OS(=O)(=O)O)C(O)C7NC(C)=O)[C@@H](O)C6O)C(O)C5NC(C)=O)[C@@H](O)C4O)C(O)C3NC(C)=O)[C@@H](O)C2O)C(O)C1NC(C)=O (stereo partly drawn)
C[C@@]12C=CC(=O)C=C1CCC1C3CC(O)[C@@](O)(C(=O)CO)[C@]3(C)CC(O)[C@]12F (stereo partly drawn)
CCC1OC(=O)C(C)[C@@H](O[C@H]2C[C@@](C)(OC)C(O)C(C)O2)C(C)[C@@H](O[C@@H]2OC(C)CC(N(C)C)C2O)[C@@](C)(O)CC(C)C(=O)[C@@H](C)C(O)[C@]1(C)O (stereo partly drawn)
CC1C2CCC3C4CC=C5CC(N(C)C)CC[C@@]5(C)C4CC[C@@]32CN1C (stereo partly drawn)
COC1CC(O[C@H]2/C(C)=C/CC3CC(C[C@]4(CCC(C)C(C5CCCCC5)O4)O3)OC(=O)[C@H]3C=C(C)/C(=N/O)C4OC/C(=C\C=C\[C@@H]2C)[C@@]43O)OC(C)C1O (stereo partly drawn)
CCC(C)C(=O)OC1CC(O)C=C2C=CC(C)C(CCC(O)CC(O)CC(=O)O)C21 (stereo not drawn)
OCC1OC(n2cnc3c(=S)nc[nH]c32)C(O)C1O (stereo not drawn)

Test system: CP269
Experiment: as above
Conditions: P. falciparum in erythrocytes, SYBR Green DNA, 72 h; series mostly up to 12.8 µM
Summary of the method: as §1

Potency, inactive:
CC1(C)S[C@H]2C(NC(=O)[C@@H](N)c3ccc(O)cc3)C(=O)N2[C@@H]1C(=O)O (stereo partly drawn)
CN(C)CCc1c[nH]c2ccc(CC3COC(=O)N3)cc12 (stereo not drawn)
C[C@@]12CCC(=O)C=C1C=CC1C2CC[C@]2(C)C1CC[C@@]21CCC(=O)O1 (stereo partly drawn)
CC(C)Oc1ccc2c(=O)cc(-c3ccccc3)oc2c1
CC(=O)O[C@@]1(C(C)=O)CCC2C3CC(C)C4=CC(=O)CC[C@@]4(C)C3CC[C@]21C (stereo partly drawn)
CC(=O)OCC(=O)[C@@]12OC3(CCCC3)OC1CC1C3CCC4=CC(=O)C=C[C@@]4(C)[C@]3(F)C(O)C[C@]12C (stereo partly drawn)
C=Cc1c(C)/c2[n-]/c1=C\c1[n-]c(c(CC)c1C)/C=c1\[n-]c3c(c1C)C(=O)C(C(=O)[O-])C=3c1[n-]c(c(C)c1CCC(=O)[O-])\C=2.[Cu].[Na+].[Na+] (stereo not drawn)
CC(=O)[C@]1(O)CCC2C3C=C(Cl)C4=CC(=O)C5CC5[C@@]4(C)C3CC[C@]21C (stereo partly drawn)
COC1OC(CO)C(OC2OC(C(=O)O)C(OC3OC(COS(=O)(=O)O)C(OC4OC(C(=O)O)C(OC5OC(CO)C(OC6OC(C(=O)O)C(OC7OC(COS(=O)(=O)O)C(OC8OC(C(=O)O)=C[C@H](O)C8OS(=O)(=O)O)C(O)C7NC(C)=O)[C@@H](O)C6O)C(O)C5NC(C)=O)[C@@H](O)C4O)C(O)C3NC(C)=O)[C@@H](O)C2O)C(O)C1NC(C)=O (stereo partly drawn)
C[C@@]12C=CC(=O)C=C1CCC1C3CC(O)[C@@](O)(C(=O)CO)[C@]3(C)CC(O)[C@]12F (stereo partly drawn)
CCC1OC(=O)C(C)[C@@H](O[C@H]2C[C@@](C)(OC)C(O)C(C)O2)C(C)[C@@H](O[C@@H]2OC(C)CC(N(C)C)C2O)[C@@](C)(O)CC(C)C(=O)[C@@H](C)C(O)[C@]1(C)O (stereo partly drawn)
CC1C2CCC3C4CC=C5CC(N(C)C)CC[C@@]5(C)C4CC[C@@]32CN1C (stereo partly drawn)
COC1CC(O[C@H]2/C(C)=C/CC3CC(C[C@]4(CCC(C)C(C5CCCCC5)O4)O3)OC(=O)[C@H]3C=C(C)/C(=N/O)C4OC/C(=C\C=C\[C@@H]2C)[C@@]43O)OC(C)C1O (stereo partly drawn)
CCC(C)C(=O)OC1CC(O)C=C2C=CC(C)C(CCC(O)CC(O)CC(=O)O)C21 (stereo not drawn)
OCC1OC(n2cnc3c(=S)nc[nH]c32)C(O)C1O (stereo not drawn)

Potency, active:
NC(CCC(=O)N[C@@H](CS)C(=O)NCC(=O)O)C(=O)O (stereo partly drawn) 15.1 µM
